# According to PubChem BioAssay AID1456 (Vanderbilt High Throughput Screening Facility, 2008):
# In all, about 190,000 compounds went through this assay and about 4,100 (2.2%) were called active.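 How the source made its calls: active means thallium flux slope and its plate-corrected score both differing from the plate sample mean at a set confidence after two filtering rounds, in either direction; inactive means the rest.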 The full list was thinned out, with actives kept by preference.
# Biological target: Solute carrier family 12 member 5 (Homo sapiens) (UniProt Q9H2X9)
# Test: modulation of human KCC2 ion transport – cell-based, HEK293 KCC2, FluoZin-2 fluorescence, MLSMR, primary screen (AID 1456);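 further: slope of fluorescence scaled to starting intensity during 10 to 20 s after thallium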
# Settings: KCC2 cells, thallium flux FluoZin-2 fluorescence; at 10 µM
# Solute carrier family 12 member 5 (Homo sapiens), sequence (Q9H2X9 whole entry, looked up): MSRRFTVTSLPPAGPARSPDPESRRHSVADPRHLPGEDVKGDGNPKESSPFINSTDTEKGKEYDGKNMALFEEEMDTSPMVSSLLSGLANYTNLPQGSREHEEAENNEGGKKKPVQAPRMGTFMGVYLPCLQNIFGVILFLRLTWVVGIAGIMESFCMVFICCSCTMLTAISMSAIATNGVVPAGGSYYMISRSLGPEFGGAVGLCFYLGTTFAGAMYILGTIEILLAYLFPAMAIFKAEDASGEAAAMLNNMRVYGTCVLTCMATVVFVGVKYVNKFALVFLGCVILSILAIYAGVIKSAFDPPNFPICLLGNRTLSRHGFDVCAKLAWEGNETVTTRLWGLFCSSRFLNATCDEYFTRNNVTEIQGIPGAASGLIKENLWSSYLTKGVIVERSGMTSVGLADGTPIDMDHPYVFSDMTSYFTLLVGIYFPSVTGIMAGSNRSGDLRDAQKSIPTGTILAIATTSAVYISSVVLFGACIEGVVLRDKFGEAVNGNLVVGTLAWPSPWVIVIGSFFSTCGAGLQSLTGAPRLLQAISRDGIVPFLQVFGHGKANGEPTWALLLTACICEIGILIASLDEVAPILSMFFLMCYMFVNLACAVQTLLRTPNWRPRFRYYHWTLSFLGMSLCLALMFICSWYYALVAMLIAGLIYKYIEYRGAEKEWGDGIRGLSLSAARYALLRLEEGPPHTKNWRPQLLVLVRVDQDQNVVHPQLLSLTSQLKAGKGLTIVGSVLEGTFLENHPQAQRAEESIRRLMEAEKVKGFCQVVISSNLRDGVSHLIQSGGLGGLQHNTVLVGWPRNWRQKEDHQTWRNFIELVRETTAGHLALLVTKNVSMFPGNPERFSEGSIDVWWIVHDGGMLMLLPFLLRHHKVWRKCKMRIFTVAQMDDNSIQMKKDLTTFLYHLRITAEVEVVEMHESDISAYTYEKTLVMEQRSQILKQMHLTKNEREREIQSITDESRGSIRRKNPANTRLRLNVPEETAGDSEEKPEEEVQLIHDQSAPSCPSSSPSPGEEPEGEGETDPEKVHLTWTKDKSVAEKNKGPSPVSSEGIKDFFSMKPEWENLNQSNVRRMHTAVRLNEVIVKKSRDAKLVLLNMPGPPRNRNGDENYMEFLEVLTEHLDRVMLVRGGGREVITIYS
row,Structure (SMILES),B-score of Tl+ flux slope (higher = more flux/activation; lower = inhibition)
1,O=C(O)c1ccc(/C=N/Nc2nc(N3CCCCC3)nc(N3CCCCC3)n2)cc1,-1.4 (inactive)
2,C/C=C/C(=O)Nc1ccc(N2CCN(c3ccc(C(F)(F)F)cn3)CC2)nc1,-0.115 (inactive)
3,COc1cc(SC#N)ccc1N=Cc1c(C)[nH]n(-c2ccc(C)cc2)c1=O,0.0406 (inactive)
4,Cc1cc(=O)[nH]c2nnnn12,0.843 (inactive)
5,CCCc1cc(-c2n[nH]c(=S)n2CC)c2ccccc2n1,-0.942 (inactive)
6,O=c1oc2ccccc2cc1-c1cn(-c2ccccc2)c(=S)[nH]1,7.21 (active)
7,Cc1ccccc1-c1nc(CS(=O)(=O)CC(=O)N2CCc3ccccc3C2)c(C)o1,-3.98 (active)
8,Cc1ccc(Cn2c(NC(=O)c3ccco3)nc3ccccc32)cc1,1.11 (inactive)
9,COc1ccc(C2/C=C\CN(S(=O)(=O)c3cccs3)CC(=O)N2Cc2ccc(F)cc2)cc1 (stereo unspecified),-3.16 (active)
10,Cc1cccc(-n2c(SCC(N)=O)nc3c(c2=O)C2(CCCCC2)Cc2ccccc2-3)c1,4.92 (active)
11,COc1cccc(CNC(=O)c2n[nH]c3ccccc23)c1,-0.482 (inactive)
12,Fc1cc(F)c2nc(Nc3nc4c(F)cccc4s3)sc2c1,69.3 (active)
13,O=C(Nc1ccccc1)Nc1ccc(C(F)(F)F)cn1,0.765 (inactive)
14,CC1C(=O)NC(=O)C1c1ccccc1 (stereo unspecified),0.0909 (inactive)
15,COc1cc(NC(=O)c2cccnc2SC)cc(OC)c1,0.553 (inactive)
16,S=c1[nH]nc(Nc2ccccc2)s1,-8.06 (active)
17,OCCCC1CCCCN1Cc1nc(Cc2ccccc2Cl)no1 (stereo unspecified),-0.7 (inactive)
18,O=[N+]([O-])c1c(NCCO)cc(Sc2nc3ccccc3s2)c2nonc12,5.33 (active)
19,O=C(Nc1ccncc1)c1cc2ccccc2o1,2.22 (inactive)
20,Cc1ccccc1NC(=O)c1ccccc1,0.272 (inactive)
21,CC1CC(C)(C)n2c(O)c(N=NC(N)=S)c3cccc1c32 (stereo unspecified),24.8 (active)
22,COc1ccccc1CNC(=O)Cn1c(=O)oc2cc(Cl)ccc21,0.172 (inactive)
23,COC(=O)c1c(-c2cccs2)csc1NC(=O)CSc1ncnc2sc(C)c(C)c12,0.971 (inactive)
24,Clc1cccc(N=C2NN=C(c3ccc4c(c3)OCCO4)CS2)c1,1.95 (inactive)

row,Structure (SMILES),B-score of Tl+ flux slope (higher = more flux/activation; lower = inhibition)
1,O=C(NNc1ccccc1Cl)C(O)(c1cccc(C(F)(F)F)c1)c1cccc(C(F)(F)F)c1,14.9 (active)
2,C=CCNC(=S)N/N=C/c1ccc(C)s1,14 (active)
3,Cc1ccc(NNC(=O)C2CCC2)cc1C,0.435 (inactive)
4,Cc1onc(-c2ccccc2)c1C(=O)N1CCOCC1,0.00257 (inactive)
5,C/C(=N\NC(=O)CC(C)C)c1c(C(F)(F)F)[nH]n(-c2nc3ccccc3s2)c1=O,-1.82 (inactive)
6,O=C1CSC(=S)N1/N=C/c1ccc(O)c([N+](=O)[O-])c1,0.571 (inactive)
7,CCN(CC)CCn1c(=S)[nH]c2ncccc2c1=O,0.847 (inactive)
8,COCc1cc(=O)[nH]c(SC)n1,-0.453 (inactive)
9,Cc1ccc(-c2cc(C(=O)N3CCc4ccccc4C3)no2)cc1,0.312 (inactive)
10,Cc1ccc(C(=O)NC(=S)NCc2cccnc2)cc1,1.21 (inactive)
11,CN(C)S(=O)(=O)c1cccc(NC(=O)COC(=O)c2cc(=O)[nH]c(=O)[nH]2)c1,-0.0283 (inactive)
12,OCCCNc1nccc(-c2cc(Nc3cccc(Cl)c3)ncn2)n1,-0.723 (inactive)
13,CSc1sc(C(=O)NNC(=O)c2ccc(Cl)cc2)c2c1C=CCC2,12.5 (active)
14,COc1ccc2c(CN3CCN(S(=O)(=O)c4cccs4)CC3)cc(=O)oc2c1,-3.36 (inactive)
15,OC(c1ccccc1)C(CN1CCOCC1)c1ccccc1 (stereo unspecified),0.0146 (inactive)
16,C#CCNc1ccc(C(=O)OCC)cc1,0.0911 (inactive)
17,CCCC(=O)N1c2ccccc2NC2=C(C(=O)CCC2)C1c1ccc(F)cc1 (stereo unspecified),2.84 (active)
18,COc1cccc(Nc2nnc(SCC(=O)N3CC(=O)Nc4ccccc43)s2)c1,-0.459 (inactive)
19,O=C(Nc1ccncc1)c1ccccc1[N+](=O)[O-],1.37 (inactive)
20,CCN(CC(=O)Nc1ccc(S(=O)(=O)N2CCCC2)cc1)CC(=O)Nc1cccc(OC)c1,-0.0112 (inactive)
21,Cc1cc([N+](=O)[O-])nn1Cc1ccc(F)cc1,-0.826 (inactive)
22,O=C(Cn1nnc(-c2ccccc2)n1)NCc1ccc2c(c1)OCO2,-1.86 (inactive)
23,COC(=O)Cn1c(O)c(N=NC(=O)OC)c2ccccc21,1.85 (inactive)
24,O=C1NC(c2cccc(Cl)c2)Nc2ccccc21 (stereo unspecified),0.445 (inactive)

row,Structure (SMILES),B-score of Tl+ flux slope (higher = more flux/activation; lower = inhibition)
1,CCOC(=O)c1cccnc1NC(=O)c1ccncc1,0.477 (inactive)
2,C/C(=N/NC(=O)CC(=O)N/N=C(\C)c1ccc([N+](=O)[O-])cc1)c1ccc([N+](=O)[O-])cc1,-0.738 (inactive)
3,S=C(NCc1cccnc1)Nc1ccc(Cl)cc1Cl,0.543 (inactive)
4,CCn1c(O)c(N=NC2=NC(=O)CS2)c2cc(C)ccc21,8.24 (active)
5,CC1=NNC(=O)C1CCC(=O)N/N=C(\C)c1ccc(Cl)cc1 (stereo unspecified),-0.012 (inactive)
6,Cc1cccc(NS(=O)(=O)c2ccc(C)c(C(N)=O)c2)c1,4.67 (active)
7,NC(=S)Nc1c(Cl)cccc1Cl,0.0214 (inactive)
8,Cc1ccc(C(=O)N/N=C\c2cc(Br)c(Br)o2)cn1,1.86 (inactive)
9,O=C(O)c1ccccc1C(=O)Nc1ccccc1[N+](=O)[O-],-0.0678 (inactive)
10,CC(=O)Nc1cccc(NC(=O)c2c(-c3ccccc3)noc2C)c1,-0.00829 (inactive)
11,COc1ccccc1-n1cnc2cc(C(=O)NCC3CCCO3)ccc21 (stereo unspecified),0.84 (inactive)
12,CCOC(=O)N1CCN(CC(=O)Nc2cc(C)nn2-c2nc3ccccc3s2)CC1,-0.634 (inactive)
13,Cc1onc(-c2ccccc2)c1C(=O)N=C(N)c1ccc(Cl)cc1,1.42 (inactive)
14,S=C1Nc2cc(Cl)ccc2Sc2ccccc21,8.4 (active)
15,O=C(C1=C(O)C(=O)N(CCOCCO)C1c1ccccn1)c1cccs1 (stereo unspecified),0.0733 (inactive)
16,Cc1cccc(N2CCN(Cc3nc(C4CC4)no3)CC2)n1,-0.346 (inactive)
17,COc1cccc(C(=O)n2ccc(-c3cccs3)n2)c1,0.604 (inactive)
18,CCNC(=S)N1CCN(C(=O)c2ccco2)CC1,0.133 (inactive)
19,S=C(NNC(=S)NC1CC2CCC1C2)NC1CC2C=CC1C2 (stereo unspecified),0.801 (inactive)
20,O=C(c1cc(-c2cccc(O)c2)on1)N1CCc2ccccc2C1,-2.87 (inactive)
21,S=c1[nH]nc(-c2ccccc2)n1/N=C/c1c[nH]c2ccccc12,0.491 (inactive)
22,Cc1cc(C)nc(SCC(=O)N(C)C)n1,-0.609 (inactive)
23,CC(C)(C)OC(=O)NCCCCCC(=O)N/N=C/c1coc2ccccc2c1=O,-2.19 (inactive)
24,O=C(O)CSCc1nc2ccccc2s1,0.175 (inactive)

row,Structure (SMILES),B-score of Tl+ flux slope (higher = more flux/activation; lower = inhibition)
1,O=C(C[n+]1cc(-c2ccc(Cl)c(Cl)c2)n2c1CCC2)c1cccs1,0.636 (inactive)
2,O=C(Nc1ccc2ccccc2c1)/C(=C\c1ccc2c(c1)OCO2)NC(=O)c1ccco1,0.0996 (inactive)
3,O=C(CCSc1ccccc1)N1CCN(c2ccccc2F)CC1,-1.46 (inactive)
4,CCCc1nc2c(C)cc(-c3nc4ccccc4n3C)cc2n1Cc1ccc(-c2ccccc2C(=O)O)cc1,-4.55 (active)
5,CCOC(=O)C1=C(N)N2C(=O)C(C)SC2=C(C(=O)OCC)C1c1cc(OC)c(OC)c(OC)c1 (stereo unspecified),-0.308 (inactive)
6,CN(c1ccccc1)S(=O)(=O)c1ccc(Cl)c(C(=O)OCC(=O)NCc2ccco2)c1,-3.28 (inactive)
7,COc1ccc(OCC(O)CNCCNc2nccc(C(F)(F)F)n2)cc1 (stereo unspecified),0.542 (inactive)
8,CCOC(=O)C1=NN(c2ccc(Cl)cc2)/C(=C/C2=NCCc3cc(OC)c(OC)cc32)S1,1.05 (inactive)
9,N#CCc1ccc(OC(=O)c2cccnc2)cc1,0.815 (inactive)
10,COc1ccc(/C=C/C(=O)c2cc(Br)ccc(=O)c2O)cc1,22.3 (active)
11,C/C(=N\NC(=O)C(N)=O)c1ccc2c(c1)OCCO2,0.474 (inactive)
12,COC(=O)c1ccc(COc2cc([N+](=O)[O-])cc3cccnc23)cc1,0.95 (inactive)
13,CCOC(=O)C1CCN(c2c(Nc3cc(C)cc(C)c3)c(=O)c2=O)CC1,0.776 (inactive)
14,Cc1nnc(SC(C(=O)c2ccccc2)c2ccccc2)[nH]c1=O (stereo unspecified),-0.235 (inactive)
15,O=C(OCN1C(=O)c2ccccc2C1=O)/C(=C\c1ccco1)NC(=O)c1ccccc1,0.982 (inactive)
16,O=C(NNC(=O)C1C2CCC(C2)C1C(=O)O)c1ccc(Cl)cc1 (stereo unspecified),-1.3 (inactive)
17,Cc1ccc(C)c(NC(=S)NNC(=O)c2csc(C)c2)c1,6.59 (active)
18,Cc1ccc(-c2csc(NNC(=O)c3ccccc3)n2)cc1,-5.47 (inactive)
19,Cc1ccc(C(=O)NNC2=Nc3cc([N+](=O)[O-])ccc3OC2)cc1,0.865 (inactive)
20,COc1ccc(NC(=S)Nc2ccccc2Cl)cn1,0.811 (inactive)
21,CCCc1cc(-c2n[nH]c(=S)n2Cc2ccccc2)cs1,4.54 (active)
22,COc1ccc(OCCC(=O)c2ccc(OC)cc2)cc1,0.534 (inactive)
23,COc1ccc(Cl)cc1C(=O)NNC(=S)NC1CCCC1,0.52 (inactive)
24,O=C(CSc1ccc(-c2ccco2)nn1)NCc1ccc2c(c1)OCO2,-0.85 (inactive)
